Laboratory results: PubChem BioAssay
Potency and affinity values are given separately. Inconclusive results are not listed. Activity calls are given as the source filed them. Unless noted, the rule behind the calls is not given here.

Columns and labels:
[1] = cytotoxicity in PAX8-dependent RMG-1 cells, dose response, cell-based, cherry-pick (AID 687029;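 active = signal drop whose fitted half-maximal concentration is at most twice the top valid dose, in every test run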;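 note: cells exposed to compound for 96 hours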)
[2] = cytotoxicity in IOSE-T80 ovarian epithelial cells, dose response, selectivity assay for PAX8 inhibitor project, cell-based, cherry-pick (AID 687032;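 active = fitted half-maximal concentration for viability loss no higher than twice the top valid dose, in every repeat run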;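 note: cells exposed to compound for 96 h before reading; 0% = neutral control wells and -100% = 2 µM mitoxantrone kill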)
[3] = inhibitors of CMV-promoter luciferase reporter, dose response, counter-screen for Pax8 inhibitor project, cell-based, HEK293, luminescence, dry powder (AID 743020;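 active = signal-lowering compounds whose fitted half-maximal concentration is at or below twice the top tested dose in every run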;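 note: HEK293 cells stably expressing the CMV luciferase reporter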)
[4] = non-specific cell cytotoxicity, dose response, cytotoxicity control for PAX8 inhibitor project, plate reader, dry powder samples (AID 743021)
[5] = IGROV1 ovarian cancer cell cytotoxicity, dose response, PAX8 inhibitor project, plate reader, dry powder samples (AID 743043);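 note: more negative means fewer viable cells or more cytotoxicity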
[6] = NIH:OVCAR-3 ovarian cancer cell cytotoxicity, dose response, PAX8 inhibitor project, plate reader, dry powder samples (AID 743044); conditions: max activity: at 35 µM, stronger effect = lower value unless noted
[7] = IOSE-T80 ovarian epithelial cell cytotoxicity, dose response, cytotoxicity control for PAX8 inhibitor project, plate reader, dry powder samples (AID 743045);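 note: 0% = neutral control median and -100% = positive control median; more negative values mean more cell killing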
[8] = A2780 ovarian cancer cell cytotoxicity, dose response, cytotoxicity control, plate reader, dry powder samples (AID 743046);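 note: 0% = neutral control wells and -100% = cytotoxic reference compound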
[9] = cytotoxicity in OVCAR8 ovarian cancer cells, dose response, PAX8 project, cell-based, plate reader, dry powder samples (AID 743197)

Measured: max activity

CCCC#Cc1ccc([C@H]2[C@H]3CN(S(=O)(=O)Cc4ccccc4)CCCCN3[C@H]2CO)cc1
inactive: [1] | [2] | [3] | [4] | [5] | [6] -34.3% | [7] | [8]

C[C@@H]1CN([C@@H](C)CO)C(=O)Cc2cc(NC(=O)Nc3ccc(C(F)(F)F)cc3)ccc2O[C@H]1CN(C)Cc1ccc(Oc2ccccc2)cc1
inactive: [1] | [2] | [3] | [4] | [5] | [6] -19.5% | [7] | [8]

C[C@H]1CCCCO[C@H](CN(C)C(=O)Nc2ccc(F)cc2)[C@@H](C)CN([C@@H](C)CO)C(=O)c2cc(NC(=O)Nc3ccc(C(F)(F)F)cc3)ccc2O1
inactive: [1] | [2] | [3] | [4] | [5] | [6] 8.44% [at 16 µM, stronger effect = lower value] | [7] | [8]

C[C@@H]1CN([C@H](C)CO)C(=O)c2cc(NC(=O)CCCCCC(=O)Nc3ccccc3N)ccc2O[C@@H](C)CCCCO[C@H]1CN(C)Cc1ccc(Cl)c(Cl)c1
inactive: [1] | [2] | [3] | [4] | [5] | [6] -28.2% | [7] | [8]

Cc1ccc(S(=O)(=O)N(C)C[C@H]2OCCCC[C@H](C)Oc3ccc(NS(=O)(=O)c4ccc(Cl)cc4)cc3C(=O)N([C@@H](C)CO)C[C@@H]2C)cc1
inactive: [1] | [2] | [3] | [4] | [5] | [6] 10.8% [at 2.1 µM, stronger effect = lower value] | [7] | [8]

O=C(C[C@H]1C[C@@H]2c3cc(NS(=O)(=O)c4ccc(F)cc4)ccc3O[C@@H]2[C@@H](CO)O1)NCc1ccc(-c2ccccc2)cc1
inactive: [1] | [2] | [3] | [4] | [5] | [6] -28.3% | [7] | [8]

COc1cccc(S(=O)(=O)N(C)C[C@@H]2OCc3ccccc3-c3c(n(C)c4ccccc34)C(=O)N([C@@H](C)CO)C[C@@H]2C)c1
inactive: [1] | [2] | [3] | [4] | [5] | [6] 23.2% [at 2.1 µM, stronger effect = lower value] | [7] | [8]

COc1cccc(S(=O)(=O)N(C)C[C@@H]2Oc3cc(C4=CCCCC4)ccc3S(=O)(=O)N([C@@H](C)CO)C[C@H]2C)c1
inactive: [1] | [2] | [3] | [4] | [5] | [6] -34.5% [at 0.5 µM, stronger effect = lower value] | [7] | [8]

C[C@@H]1CCCCO[C@@H](CN(C)Cc2ccc(Cl)c(Cl)c2)[C@H](C)CN([C@@H](C)CO)C(=O)c2cc(NS(=O)(=O)c3ccccc3)ccc2O1
inactive: [1] | [2] | [3] | [4] | [5] | [6] -34.1% [at 0.26 µM, stronger effect = lower value] | [7] | [8]

Cc1ccc(S(=O)(=O)Nc2ccc3c(c2)C(=O)N([C@@H](C)CO)C[C@@H](C)[C@H](CN(C)Cc2ccc(Cl)c(Cl)c2)OCCCC[C@@H](C)O3)cc1
inactive: [1] | [2] | [3] | [4] | [5] | [6] -18.1% [at 4.2 µM, stronger effect = lower value] | [7] | [8] | [9]

C[C@@H]1CCCCO[C@@H](CN(C)C(=O)Cc2ccccc2)[C@@H](C)CN([C@@H](C)CO)C(=O)c2cc(NC(=O)Nc3ccc(C(F)(F)F)cc3)ccc2O1
inactive: [1] | [2] | [3] | [4] | [5] | [6] -12.2% [at 16 µM, stronger effect = lower value] | [7] | [8] | [9]

C[C@@H]1CCCCO[C@@H](CN(C)Cc2ccc(Cl)c(Cl)c2)[C@H](C)CN([C@H](C)CO)C(=O)c2cc(NS(=O)(=O)c3ccccc3)ccc2O1
inactive: [1] | [2] | [3] | [4] | [5] | [6] 8.76% [at 1.95 µM, stronger effect = lower value] | [7] | [8] | [9]

C[C@@H]1CN([C@@H](C)CO)S(=O)(=O)c2ccc(C#Cc3ccc(F)cc3)cc2O[C@H]1CN(C)C(=O)NC1CCCCC1
inactive: [1] | [2] | [3] | [4] | [5] | [6] -9.84% | [7] | [8] | [9]

C[C@@H]1CCCCO[C@H](CN(C)C(=O)c2ccccc2)[C@@H](C)CN([C@@H](C)CO)C(=O)c2cc(NC(=O)Nc3ccc(C(F)(F)F)cc3)ccc2O1
inactive: [1] | [2] | [3] | [4] | [5] | [6] 20.2% [at 2.1 µM, stronger effect = lower value] | [7] | [8] | [9]

C[C@@H]1CN([C@H](C)CO)C(=O)c2c(c3ccccc3n2C)-c2ccccc2CO[C@@H]1CN(C)C
inactive: [1] | [2] | [3] | [4] | [5] | [6] 18.1% [at 0.5 µM, stronger effect = lower value] | [7] | [8] | [9]

C[C@@H]1CN([C@H](C)CO)C(=O)c2cc(NC(=O)Nc3ccc(C(F)(F)F)cc3)ccc2O[C@@H](C)CCCCO[C@H]1CN(C)Cc1ccc(Cl)c(Cl)c1
inactive: [1] | [2] | [3] | [4] | [5] | [6] 8.01% [at 8 µM, stronger effect = lower value] | [7] | [8] | [9]

C[C@@H]1CCCCO[C@H](CN(C)C(=O)Nc2ccc(C(F)(F)F)cc2)[C@@H](C)CN([C@@H](C)CO)C(=O)c2cc(NC(=O)Nc3ccccc3)ccc2O1
inactive: [1] | [2] | [3] | [4] | [5] | [6] -5.92% [at 16 µM, stronger effect = lower value] | [7] | [8] | [9]

C[C@@H]1CN([C@@H](C)CO)C(=O)c2cc(NC(=O)Nc3ccc(C(F)(F)F)cc3)ccc2O[C@@H](C)CCCCO[C@H]1CN(C)Cc1ccc(Cl)c(Cl)c1
inactive: [1] | [2] | [3] | [4] | [5] | [6] -12.8% [at 0.26 µM, stronger effect = lower value] | [7] | [8] | [9]

Cc1ccc(S(=O)(=O)N(C)C[C@@H]2Oc3cc(C#Cc4ccncc4)ccc3S(=O)(=O)N([C@@H](C)CO)C[C@H]2C)cc1
inactive: [1] | [2] | [3] | [4] | [5] | [6] -28.9% [at 16 µM, stronger effect = lower value] | [7] | [8] | [9]

C[C@H](CO)N1C[C@H](C)[C@@H](CN(C)Cc2ccc(Oc3ccccc3)cc2)OCc2ccccc2-c2c(n(C)c3ccccc23)C1=O
inactive: [1] | [2] | [3] | [4] | [5] | [6] 1.33% | [7] | [8] | [9]

CN1C[C@@H]2[C@H](c3ccccc31)[C@H](CO)N2Cc1ccccc1Cl
inactive: [1] | [2] | [3] | [4] | [5] | [6] 22.5% | [7] | [8] | [9]

C[C@@H]1CCCCO[C@H](CN(C)Cc2ccc(C(F)(F)F)cc2)[C@@H](C)CN([C@@H](C)CO)C(=O)c2cc(NS(=O)(=O)c3cccs3)ccc2O1
inactive: [1] | [2] | [3] | [4] | [5] | [6] -7.27% [at 0.5 µM, stronger effect = lower value] | [7] | [8] | [9]

C[C@@H]1CCCCO[C@H](CN(C)Cc2ccc(C(F)(F)F)cc2)[C@H](C)CN([C@@H](C)CO)C(=O)c2cc(NC(=O)Nc3ccc(F)cc3)ccc2O1
inactive: [1] | [2] | [3] | [4] | [5] | [6] -17.3% | [7] | [8] | [9]

C[C@H]1CCCCO[C@@H](CN(C)C(=O)Nc2ccc(C(F)(F)F)cc2)[C@@H](C)CN([C@@H](C)CO)C(=O)c2cc(NS(=O)(=O)c3cn(C)cn3)ccc2O1
inactive: [1] | [2] | [3] | [4] | [5] | [6] -16.1% | [7] | [8] | [9]

C[C@H](CO)N1C[C@H](C)[C@@H](CN(C)C(=O)Nc2ccc(F)cc2)OCc2ccccc2-c2c(n(C)c3ccccc23)C1=O
inactive: [1] | [2] | [3] | [4] | [5] | [6] 31.5% | [7] | [8] | [9]

C[C@@H]1CN([C@@H](C)CO)C(=O)Cc2cc(NC(=O)Nc3ccc(F)cc3)ccc2O[C@H]1CN(C)Cc1ccc(Cl)c(Cl)c1
inactive: [1] | [2] | [3] | [4] | [5] | [6] 11.5% [at 4.2 µM, stronger effect = lower value] | [7] | [8] | [9]

C[C@@H]1CCCCO[C@H](CN(C)S(=O)(=O)c2ccc(Cl)cc2)[C@@H](C)CN([C@@H](C)CO)C(=O)c2cc(NC(=O)CCC(F)(F)F)ccc2O1
inactive: [1] | [2] | [3] | [4] | [5] | [6] 17.2% [at 2.1 µM, stronger effect = lower value] | [7] | [8] | [9]

C[C@@H]1CN([C@@H](C)CO)C(=O)c2c(c3ccccc3n2C)-c2ccccc2CO[C@H]1CN(C)C(=O)Nc1ccc2c(c1)OCO2
inactive: [1] | [2] | [3] | [4] | [5] | [6] -21.8% [at 16 µM, stronger effect = lower value] | [7] | [8] | [9]
